17 compounds from PubChem BioAssay can be followed below.

Each structure is given as a SMILES string. The source made the active and inactive calls.

Experiment [1] concerns Plasmodium falciparum Sir2 (PF13_0152, Sir2A). In words: Plasmodium falciparum Sir2A binding compounds – biochemical, small-molecule microarray, 635 nm fluorescence, primary screen (AID 1098).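 Also: score merges spot fluorescence intensity with its signal-to-noise ratio.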 The following applies: fluorescence 635 nm, higher = more signal.
The nature of experiment [2]: probe aDKK1 binding to arrayed compounds – biochemical, biotinylated probe, 635/667 nm fluorescence, primary screen (AID 1099).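 Also: score merges 667nm spot fluorescence with signal to noise across triplicate slides; reference of the scale not given here.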 The settings on record: small-molecule microarray, higher = more signal.
The nature of experiment [3]: probe aCHRDL2 binding to arrayed compounds – biochemical, biotinylated probe, 635/667 nm fluorescence, primary screen (AID 1100). The following applies: small-molecule microarray, higher = more signal.
The nature of experiment [4]: change in splice reporter luminescence, either direction, cell-based, HEK293, spliceosome inhibition project, primary screen (AID 1101).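 Also: HEK293 cells carrying a splicing-competent luciferase reporter gene; test concentration not given here.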 The following applies: HEK293 splicing luciferase reporter, 24 h, higher = more signal, called active from +8 up or from −8 down.
The target of experiment [5] is Fibroblast growth factor 10 (Homo sapiens) (UniProt O15520). As to the kind of experiment: compounds binding fibroblast growth factor 10 – biochemical, small-molecule microarray, 635 nm fluorescence, primary screen (AID 1102). The settings on record: FGF10 binding, fluorescence 635 nm, higher = more signal.
Experiment [6] concerns glycogen synthase kinase-3 (GSK3A per assay name; protocol says GSK3B). As to the kind of experiment: compounds binding glycogen synthase kinase-3 – biochemical, small-molecule microarray, 635 nm fluorescence, GSK3A, primary screen (AID 1103). Also: the record names both GSK3A and GSK3B. The settings on record: fluorescence 635 nm, higher = more signal.
Experiment [7] deals with Epidermal growth factor receptor (Homo sapiens) (UniProt P00533). As to the kind of experiment: compounds binding epidermal growth factor receptor – biochemical, small-molecule microarray, 635 nm fluorescence, primary screen (AID 1104).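 Also: score merges 667 nm emission intensity with spot signal to noise over triplicate slides.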 The settings on record: EGFR binding, higher = more signal.
Experiment [8] addresses Follistatin-related protein 3 (Homo sapiens) (UniProt O95633). In words: compounds binding follistatin-related protein 3 – biochemical, small-molecule microarray, 635 nm fluorescence, primary screen (AID 1105).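 Also: score merges emission near 667 nm and signal to noise per printed spot across three slides.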 The settings on record: FSTL3 binding, higher = more signal.
Experiment [9] addresses Dickkopf-related protein 1 (Homo sapiens) (UniProt O94907). As to the kind of experiment: small molecules binding DKK1 protein – biochemical, small-molecule microarray, 635 nm fluorescence scan, primary screen (AID 1106).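 Also: score merges emission near 667 nm with signal to noise over three replicate slides.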 The following applies: higher = more signal.
Experiment [10] has as its system Inhibin beta A chain (activin A). As to the kind of experiment: small molecules binding activin A – biochemical, small-molecule microarray, 635 nm fluorescence scan, primary screen (AID 1107).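 Also: mouse activin A protein probed at 4.33 µg/mL on printed slides; score merges bound-protein fluorescence near 667 nm with spot signal-to-noise.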 The settings on record: INHBA, higher = more signal.

Chain of Fibroblast growth factor 10 (Homo sapiens) (O15520 whole entry, looked up): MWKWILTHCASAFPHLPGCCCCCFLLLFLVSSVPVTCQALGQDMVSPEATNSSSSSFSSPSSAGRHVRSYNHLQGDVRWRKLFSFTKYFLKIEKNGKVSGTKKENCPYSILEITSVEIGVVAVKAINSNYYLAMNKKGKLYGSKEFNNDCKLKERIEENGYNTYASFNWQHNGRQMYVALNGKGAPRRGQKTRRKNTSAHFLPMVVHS
Chain of Dickkopf-related protein 1 (Homo sapiens) (O94907 whole entry, looked up): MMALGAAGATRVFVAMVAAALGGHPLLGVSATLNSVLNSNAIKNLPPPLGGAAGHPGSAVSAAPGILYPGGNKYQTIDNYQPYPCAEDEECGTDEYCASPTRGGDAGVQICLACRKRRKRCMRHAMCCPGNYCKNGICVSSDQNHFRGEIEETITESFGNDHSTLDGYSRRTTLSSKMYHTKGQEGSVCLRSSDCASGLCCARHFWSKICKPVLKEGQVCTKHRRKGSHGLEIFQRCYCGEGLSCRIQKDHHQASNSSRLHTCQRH
Chain of Epidermal growth factor receptor (Homo sapiens) (P00533 whole entry, looked up): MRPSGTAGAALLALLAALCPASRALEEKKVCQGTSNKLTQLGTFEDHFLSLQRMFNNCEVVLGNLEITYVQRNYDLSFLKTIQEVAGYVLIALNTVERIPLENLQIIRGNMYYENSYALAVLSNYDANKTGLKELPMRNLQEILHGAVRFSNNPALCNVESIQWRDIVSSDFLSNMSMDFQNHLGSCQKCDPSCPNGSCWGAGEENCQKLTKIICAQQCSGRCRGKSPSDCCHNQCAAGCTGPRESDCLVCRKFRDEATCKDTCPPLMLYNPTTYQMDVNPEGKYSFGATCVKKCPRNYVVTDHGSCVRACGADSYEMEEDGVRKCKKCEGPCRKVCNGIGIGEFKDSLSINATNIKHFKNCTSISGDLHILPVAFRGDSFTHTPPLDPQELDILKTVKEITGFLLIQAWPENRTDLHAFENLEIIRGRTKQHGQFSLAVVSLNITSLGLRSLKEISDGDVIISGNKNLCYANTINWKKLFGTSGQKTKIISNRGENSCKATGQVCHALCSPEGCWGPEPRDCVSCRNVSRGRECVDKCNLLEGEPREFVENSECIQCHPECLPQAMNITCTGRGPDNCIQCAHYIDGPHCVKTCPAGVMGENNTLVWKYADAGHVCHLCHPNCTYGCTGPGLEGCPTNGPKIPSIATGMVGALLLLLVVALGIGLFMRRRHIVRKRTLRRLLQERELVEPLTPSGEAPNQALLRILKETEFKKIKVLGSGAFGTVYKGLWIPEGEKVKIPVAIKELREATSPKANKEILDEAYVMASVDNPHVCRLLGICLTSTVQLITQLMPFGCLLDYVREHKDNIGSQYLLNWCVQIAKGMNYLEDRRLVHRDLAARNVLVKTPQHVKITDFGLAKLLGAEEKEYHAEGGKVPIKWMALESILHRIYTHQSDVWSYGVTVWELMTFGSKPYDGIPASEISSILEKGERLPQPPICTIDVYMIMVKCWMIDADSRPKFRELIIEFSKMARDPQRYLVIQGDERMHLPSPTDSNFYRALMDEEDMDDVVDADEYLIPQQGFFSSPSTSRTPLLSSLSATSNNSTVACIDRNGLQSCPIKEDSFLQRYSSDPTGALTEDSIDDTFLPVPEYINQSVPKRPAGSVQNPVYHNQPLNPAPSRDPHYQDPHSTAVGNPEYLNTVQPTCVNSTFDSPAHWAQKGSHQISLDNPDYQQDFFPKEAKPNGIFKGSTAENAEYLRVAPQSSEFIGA
Chain of Follistatin-related protein 3 (Homo sapiens) (O95633 whole entry, looked up): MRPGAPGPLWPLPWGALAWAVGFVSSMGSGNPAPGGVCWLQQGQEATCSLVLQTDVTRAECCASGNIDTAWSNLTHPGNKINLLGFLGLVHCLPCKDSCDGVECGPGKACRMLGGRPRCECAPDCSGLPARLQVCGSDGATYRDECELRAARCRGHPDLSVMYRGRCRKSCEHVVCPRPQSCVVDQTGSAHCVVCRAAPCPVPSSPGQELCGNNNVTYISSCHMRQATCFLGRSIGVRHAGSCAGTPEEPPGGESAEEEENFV

With `COc1ccc(C(=O)Nc2cccc(CN3C(=O)[C@]4(O[C@H](CCn5cc(CCO)nn5)[C@@H]([Si](C)(C)c5ccc(OC)cc5)[C@@H]4C)c4ccccc43)c2)cc1`, the composite z-score amounted to 0.83 in experiment [1]; 0.601 in [2]; 0.127 in [3]; 0.17 in experiment [5]; 0.495 in [6]; 0.529 in [7]. For the same compound, the composite z-score in [8] is 1.01; in experiment [9] it was 0.201; in experiment [10], 1.55. Moreover, the z-score in experiment [4] is 2.05 (inactive).
Turning to `O=C(O)[C@H]1C[C@H]2C(=O)N3CCC[C@H]3C(=O)N2[C@H]1c1ccc(O)cc1`, the composite z-score in experiment [1] was 0.383; in experiment [2] it was -0.0067; in [3], 0.915; in experiment [5], -1.41; in experiment [6], -0.474; in [7], -1.51. Moreover, the composite z-score is -0.949 in [8], -1.13 in [9] and -0.209 in [10]. Moreover, in experiment [4], the z-score was 0.127 (inactive).
Regarding `CCN(CC)c1ccc(N2CC=CC34O[C@@H]5C=CCOC(=O)[C@@H]5[C@H]3C(=O)N(CCCCCCO)[C@@H]4C2=O)cc1` (stereo not given in full), the composite z-score was 1.85 in experiment [1]; -0.131 in experiment [2]; 0.844 in experiment [3]; -0.655 in [5]; -0.559 in experiment [6]; -0.366 in experiment [7]. In addition, the results for the composite z-score in experiment [8], in [9] and in experiment [10] were -0.406, -0.863 and 1.17, respectively. The z-score in [4] was -0.93 (inactive).
Regarding `O=C1C2C=CC(C(O)c3ccc4c(c3)OCO4)N(Nc3ccc([N+](=O)[O-])cc3)C2C(=O)N1c1ccccc1` (stereo not given), the composite z-score is 1.73 in [1]; -0.0669 in [2]; -0.162 in [3]; 0.67 in experiment [5]; 0.675 in experiment [6]; 0.342 in [7]. The composite z-score came out at 0.381 in experiment [8], 0.207 in [9] and 0.278 in experiment [10]. In addition, in [4], the z-score was -0.0322 (inactive).
Consider `CC(C)[Si](C#CCCCC#N)(O[C@H](c1ccccc1)c1cn(Cc2cccc(Cl)c2)nn1)C(C)C`, for which the composite z-score in experiment [1] was 0.397; in [2], -0.0654; in experiment [3] it was -0.594; in experiment [5] it was 0.483; in experiment [6] it was 1.18; in [7], 0.376. Also, the composite z-score was 1.11 in experiment [8], 0.968 in experiment [9] and -0.018 in experiment [10]. Besides, the z-score in [4] was -1.64 (inactive).
Consider `O=C1[C@H]2C=C(I)[C@H](C[C@@H]2OCCCCO)[C@@]12CO2`, for which the composite z-score in experiment [1] is 1.15; in experiment [2], -0.0509; in experiment [3] it was 0.0634; in [5] it was -0.0509; in [6], 0.0622; in experiment [7], -0.15. The results for the composite z-score in [8], in experiment [9] and in experiment [10] were -0.0542, 0.062 and 0.873, respectively. Further, the z-score in experiment [4] was 0.0898 (inactive).
Regarding `O=C(CS)NCCCCCNC(=O)[C@@H]1C[C@@H]2C(=O)NCC(=O)N2[C@@H]1c1cccc(OCCO)c1`, the composite z-score in experiment [1] amounted to 1.17; in experiment [2], 0.0565; in [3], 0.21; in experiment [5] it was 0.18; in [6] it was 0.0776; in [7], 0.752. The figures for the composite z-score in [8], in experiment [9] and in experiment [10] were 0.0486, 0.543 and 0.501, respectively. Moreover, the z-score in [4] was -1.82 (inactive).
As to `CN1CCC(CCCO)=CC1c1cccs1` (stereo not given), the composite z-score in experiment [1] is 0.238; in experiment [2], -0.391; in experiment [3] it was -0.141; in [5], -0.095; in [6], 0.0706; in experiment [7] it was -0.185. Moreover, the composite z-score in experiment [8] was -0.61; in experiment [9], 0.208; in experiment [10] it was 0.233. Further, the z-score in experiment [4] is 0.697 (inactive).
With `CC1CC/C=C\[C@H]2OC34C=CCN(Cn5nnc6ccccc65)C(=O)[C@H]3N(CCCCCO)C(=O)[C@@H]4C2C(=O)O1` (stereo not given in full), the composite z-score in experiment [1] is 0.285; in experiment [2] it was -0.415; in experiment [3], 0.598; in experiment [5], -1.26; in experiment [6] it was -1.32; in experiment [7], -0.494. Further, the composite z-score was -0.186 in experiment [8], -1.27 in [9] and -0.318 in experiment [10]. The z-score in experiment [4] was 0.271 (inactive).
For the compound `C=CC[C@]12N=C(c3ccc(OCCCO)cc3)O[C@H]1c1ccccc1N(CCS(=O)(=O)c1ccccc1)C2=O`, the composite z-score came to 1.43 in experiment [1]; 0.419 in experiment [2]; 0.777 in experiment [3]; 0.374 in experiment [5]; 1.3 in experiment [6]; 0.595 in [7]. Moreover, the composite z-score was 1.11 in [8], 0.694 in experiment [9] and 1.26 in experiment [10]. Also, in experiment [4], the z-score was -2.04 (inactive).
Turning to `CCCC[C@@H]1C[C@H]1[C@@H](NC(=O)c1cccnc1)c1ccc(Cl)cc1`, the composite z-score was -1.89 in experiment [1]; 0.636 in [2]; 1.38 in experiment [3]; -2.18 in experiment [5]; -2.37 in experiment [6]; -2.19 in experiment [7]. The composite z-score was -2.37 in [8], -2.48 in experiment [9] and 0.0159 in experiment [10]. Further, in experiment [4], the z-score is -2.46 (inactive).
Regarding `Cc1ccc(S(=O)(=O)N2C[C@@H](C(=O)O)[C@H](Sc3ccccc3)C[C@H]2c2ccccc2)cc1`, the composite z-score in experiment [1] worked out at 1.47; in [2] it was 0.707; in [3] it was 0.999; in experiment [5] it was 1.15; in [6], 0.586; in [7], 0.14. The composite z-score in experiment [8] was 1.29; in experiment [9], -0.503; in experiment [10] it was 0.49. Besides, the z-score in [4] was 1.64 (inactive).
Consider `C=CCNC(=O)[C@@H]1[C@H]2C(=O)O[C@H](c3ccccc3)[C@H](c3ccccc3)N2[C@H](c2ccc(OCCO)cc2)[C@@]12C(=O)N(C(=O)OCCOC)c1ccc(C#CCC(C(=O)OC)C(=O)OC)cc12`, for which the composite z-score stood at 1.32 in experiment [1]; 0.951 in experiment [2]; 0.328 in [3]; 1.07 in experiment [5]; 1.28 in [6]; 0.719 in experiment [7]. Also, the composite z-score in [8] is 1.1; in [9], 1.29; in experiment [10], -0.0578. Further, in experiment [4], the z-score was 1.01 (inactive).
For `CC(C)(C)OC(=O)CC[C@]1(C(N)=O)N=C(c2ccc(OCCCO)cc2)O[C@H]1c1ccccc1`, the composite z-score in [1] was 0.883; in experiment [2] it was 1.32; in experiment [3], 1.35; in [5], 1.36; in [6], 0.555; in [7] it was -0.589. Moreover, the results for the composite z-score in [8], in experiment [9] and in experiment [10] were -0.188, -1.16 and 0.976, respectively. The z-score in experiment [4] was 0.138 (inactive).
In the case of `O=C1OCCC=C[C@H]2OC34C=CCN(c5ccc(Cl)cc5)C(=O)[C@H]3N(CCCO)C(=O)[C@@H]4C12` (stereo not given in full), the composite z-score in experiment [1] was -0.41; in experiment [2], -0.227; in experiment [3], 0.0093; in [5], 0.0364; in experiment [6] it was -1.4; in [7], -0.522. Further, the composite z-score in [8] was -0.181; in experiment [9], -0.455; in [10], 1.52. Also, in experiment [4], the z-score is -1.29 (inactive).
As to `O=C1O[C@H](c2ccccc2)[C@H](c2ccccc2)N2[C@H]1[C@@H](C(=O)NC[C@H](O)c1ccccc1)[C@]1(C(=O)Nc3ccc(C#CC4=CCCCC4)cc31)[C@H]2c1ccccc1OCCO`, the composite z-score is 0.312 in experiment [1]; 0.697 in experiment [2]; 0.722 in experiment [3]; 0.439 in experiment [5]; 1.13 in experiment [6]; 0.208 in [7]. Further, the composite z-score was determined as 0.627 in experiment [8], 0.359 in experiment [9] and 1.06 in experiment [10]. Besides, the z-score in [4] is -1.74 (inactive).
`COc1ccc([Si](C)(C)[C@@H]2[C@@H](CCO)O[C@]3(C(=O)N(Cc4cccc(N5CCOC5=O)c4)c4ccccc43)[C@H]2C)cc1`: the composite z-score came out at 0.75 in experiment [1]; 0.644 in experiment [2]; 0.246 in [3]; 0.415 in experiment [5]; 0.67 in [6]; 0.0548 in experiment [7]. Also, the composite z-score in experiment [8] came out at 0.648; in [9], 0.405; in experiment [10], 0.593. Besides, the z-score in [4] is -0.871 (inactive).
